Assay outcomes as filed in PubChem BioAssay.
The full list was thinned out, with hits kept by preference.
NS1 function inh – influenza NS1 inhibition; 0.4% of 270,000 active; Potency, µM (titrated, usually from 46.1 µM); calls by dose curve; also: actives are rising curves; nearly all actives have a fitted effect of over 50% in size
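S. cerevisiae expressing influenza A NS1, grown in glucose, washed, then diluted 1:100 into pH 6.0 -URA galactose medium with 23 nl compound. Growth recovery read as OD600; NS1-free strain serves as control.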
AmpC detergent – AmpC beta-lactamase inhibition with detergent present; P00811; AmpC hydrolysis of nitrocefin, absorbance 480 nm, 0.01% Triton; Potency, µM (top dose mostly 114 µM), hits mostly inhibitors; 0.041% of 370,000 active; also: nearly all actives have a fitted effect of over 25% in size
Target sequence (P00811 whole entry, looked up): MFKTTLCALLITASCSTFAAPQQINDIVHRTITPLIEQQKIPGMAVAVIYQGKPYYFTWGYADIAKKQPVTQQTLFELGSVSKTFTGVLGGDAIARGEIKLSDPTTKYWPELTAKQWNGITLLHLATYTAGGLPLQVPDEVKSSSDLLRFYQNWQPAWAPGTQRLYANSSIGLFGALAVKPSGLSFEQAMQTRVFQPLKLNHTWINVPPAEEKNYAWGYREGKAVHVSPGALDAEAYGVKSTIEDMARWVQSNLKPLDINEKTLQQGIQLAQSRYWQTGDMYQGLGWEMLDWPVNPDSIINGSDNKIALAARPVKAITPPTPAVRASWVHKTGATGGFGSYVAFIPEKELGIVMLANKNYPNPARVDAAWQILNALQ
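AmpC (5.3 nM in the dispensed reagent) in 20 mM phosphate pH 7.0 with 0.01% (detergent screen) or 0.0001% Triton X-100 was preincubated with compounds for 15 min at room temperature. Nitrocefin was then added from an 800 uM solution, and hydrolysis was followed at 480 nm.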
Shiga inhibitor – inhibitors of Shiga toxin in Vero cells. AID 2315. 9.2% of 290,000 active. inhibition, % at 38.7 µM. Vero cells, Shiga toxin protein synthesis inhibition reporter; in the data active = inhibition mostly above about 28%, no sharp cut-off; inactive = mostly below about 43%
AmpC no deterg – inhibitors of E. coli AmpC beta-lactamase without detergent | AmpC nitrocefin hydrolysis, absorbance 480 nm, 0.0001% Triton | 0.52% of 330,000 active | P00811 | Potency, µM (highest dose often 57.1 µM), actives largely listed as inhibitors | AID 485341; also: nearly all actives have a fitted effect of over 20% in size
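20 mM phosphate pH 7.0 + 0.01% (detergent screen) or 0.0001% Triton X-100; 5.3 nM AmpC reagent; cpd preinc 15 min RT; nitrocefin (800 uM stock) to start; A480 q20 s × 4 min; Activity was normalised to no-enzyme and no-compound control wells.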
Cycloheximide cs – affects cycloheximide protein synthesis inhibition readout, counter-screen; cell reporter, cycloheximide protein synthesis inhibition counterscreen; AID 2314; 12% of 300,000 active; max response, %; in the data active = max response mostly above about 13%, no sharp cut-off; inactive = mostly below about 14%; also: read at 38.3 µM for the half of the compounds with a filed dose
A number is an active result. Unless noted, calls follow the shape of the dose curve; as a rule, active = well fitted curve in the direction sought with a large enough effect; inconclusive = small, poorly fitted or top-dose-only effect, or another doubt; inactive = no such curve, though single readings can be large; an effect the other way counts as inactive or inconclusive.

Results for Cn1cccc1C(=O)NC(=O)COC(=O)C12CC3CC(CC(O)(C3)C1)C2 ?
NS1 function inh: inactive; AmpC detergent: inactive; Shiga inhibitor: 53; AmpC no deterg: inactive; Cycloheximide cs: 43

How did OCCN1CCN(c2ncnc3nc[nH]c23)CC1 do in these assays?
NS1 function inh: inactive; AmpC detergent: inconclusive; Shiga inhibitor: inactive; AmpC no deterg: 45µM; Cycloheximide cs: inactive

How did Cc1cc(N2CCOCC2)nc(-c2ccccc2O)n1 do in these assays?
NS1 function inh: inactive; AmpC detergent: inactive; Shiga inhibitor: inactive; AmpC no deterg: inactive; Cycloheximide cs: inactive

Results for Cc1cc(NC2CCCCC2)nc(-c2ccccc2O)n1 ?
NS1 function inh: inactive; AmpC detergent: inactive; Shiga inhibitor: inactive; AmpC no deterg: inactive; Cycloheximide cs: 15

How did NNC(=O)CSCc1nc(-c2ccc(Cl)cc2)cs1 do in these assays?
NS1 function inh: inactive; AmpC detergent: inactive; Shiga inhibitor: inactive; AmpC no deterg: inactive; Cycloheximide cs: inactive

What do the screens show for `c1ccc(-c2cccc(-c3ccccc3)n2)cc1`?
NS1 function inh: inactive; AmpC detergent: inactive; Shiga inhibitor: 54; AmpC no deterg: inactive; Cycloheximide cs: 48

How did CC(C)(C)C(=O)OCc1nc(-c2ccc(Cl)cc2)cs1 do in these assays?
NS1 function inh: inactive; AmpC detergent: inactive; Shiga inhibitor: 69.4; AmpC no deterg: inactive; Cycloheximide cs: 59.0

Results for O=C(Nc1nc(-c2ccc(Cl)cc2Cl)cs1)c1ccc(OCC2CCCO2)cc1 (configuration not stated) ?
NS1 function inh: inactive; AmpC detergent: inactive; Shiga inhibitor: inactive; AmpC no deterg: inconclusive; Cycloheximide cs: inactive

What do the screens show for `CC(=Nc1ccccc1N)c1c(C)cc(=O)n(O)c1O`?
Shiga inhibitor: 57; Cycloheximide cs: 31

How did COc1ccccc1CNC(=O)CCc1c(C)nc2c(c(C)nn2-c2ccc(C)c(C)c2)c1C do in these assays?
AmpC detergent: inactive

Results for O=C(c1ccc(NC2=NC3CS(=O)(=O)CC3S2)cc1)N1CCN(c2ccc([N+](=O)[O-])cc2)CC1 (configuration not stated) ?
NS1 function inh: inactive; AmpC detergent: inactive; Shiga inhibitor: inactive; AmpC no deterg: inactive; Cycloheximide cs: inactive

What do the screens show for `CCOC(=O)/C(C#N)=C\c1cc(C)n(-c2ccccc2)c1C`?
NS1 function inh: inactive; AmpC detergent: inconclusive; Shiga inhibitor: 82; AmpC no deterg: inactive; Cycloheximide cs: 55

What do the screens show for `CCCC(=O)Nc1cc(C)c(NC(=O)c2ccco2)cn1`?
NS1 function inh: inactive; AmpC detergent: inactive; AmpC no deterg: inactive; Cycloheximide cs: inactive

What do the screens show for `CCc1ccc(N2C(=O)NC(=O)/C(=C\c3cccn3CCOc3ccc(C(C)C)cc3)C2=O)cc1`?
NS1 function inh: inactive; AmpC detergent: inactive; Shiga inhibitor: active; AmpC no deterg: inactive; Cycloheximide cs: 73.1

How did Cc1nc(-c2ccccn2)sc1C(=O)Nc1ccc(F)cc1F do in these assays?
NS1 function inh: inactive; AmpC detergent: inactive; Shiga inhibitor: 59; AmpC no deterg: inactive; Cycloheximide cs: 31

How did O=c1c2cc(NC(=S)NCc3ccccn3)ccc2nc2n1CCCCC2 do in these assays?
NS1 function inh: inactive; AmpC detergent: inactive; Shiga inhibitor: inactive; AmpC no deterg: inactive; Cycloheximide cs: inactive

Results for Cc1ccc(-c2nnc(Nc3ccc(Br)cc3)c3ccccc23)cc1S(=O)(=O)NCC1CCCO1 (configuration not stated) ?
AmpC detergent: inactive

Results for NS(=O)(=O)c1ccc(Nc2nc(-c3ccc(F)cc3)cs2)cc1 ?
AmpC detergent: inactive; Shiga inhibitor: inactive; AmpC no deterg: inactive; Cycloheximide cs: inactive

How did CCCC1(c2ccccc2)NC(=O)N(CC(=O)Nc2sc(-c3ccccc3)cc2C(=O)OCC)C1=O (configuration not stated) do in these assays?
NS1 function inh: inactive; AmpC detergent: inactive; Shiga inhibitor: inactive; AmpC no deterg: inactive; Cycloheximide cs: inactive

What do the screens show for `CCOC(=O)c1csc(-c2ccc(OC)c(OC)c2)n1`?
AmpC detergent: inactive; Shiga inhibitor: inactive; AmpC no deterg: inactive; Cycloheximide cs: inactive

Results for CSc1ccc(/C=C/C(=O)c2ccc(NC(=O)Cc3ccccc3)cc2)cc1 ?
NS1 function inh: inactive; AmpC detergent: inactive; Shiga inhibitor: inactive; AmpC no deterg: inactive; Cycloheximide cs: inactive

Results for O=C(Nc1nnc(COc2ccc(F)cc2)s1)Nc1ccccc1F ?
NS1 function inh: inactive; AmpC detergent: inactive; Shiga inhibitor: inactive; AmpC no deterg: inactive; Cycloheximide cs: inactive

Results for CCC(=O)Nc1cc(C(=O)O)ccc1Sc1ccc(Cl)cc1 ?
AmpC detergent: inactive; Shiga inhibitor: inactive; AmpC no deterg: inactive; Cycloheximide cs: inactive

What do the screens show for `CCS(=O)(=O)N1CCC(c2nc(-c3ccc(C(F)(F)F)cc3)no2)CC1`?
NS1 function inh: inactive; AmpC detergent: inactive; Shiga inhibitor: inactive; AmpC no deterg: inactive; Cycloheximide cs: inactive

Results for CCCCCC(=O)c1ccc(O)cc1O ?
AmpC detergent: inactive; Shiga inhibitor: 49; AmpC no deterg: inactive; Cycloheximide cs: 32

How did CCOc1ccc(-n2nc(CO)c(C(=O)NCCCc3ccccc3)n2)cc1 do in these assays?
AmpC detergent: inactive

How did COc1ccc(CC(=O)Nc2cc(C)ccn2)cc1 do in these assays?
NS1 function inh: inactive; AmpC detergent: inactive; Shiga inhibitor: 86; AmpC no deterg: inactive; Cycloheximide cs: 42

How did COC(=O)c1n[nH]n(-c2ccccc2)c1=O do in these assays?
AmpC detergent: inactive

How did CCc1ccc(/C=N/NC(=O)c2cc(C3CC3)nc3ccccc23)s1 do in these assays?
NS1 function inh: inactive; AmpC detergent: inactive; Shiga inhibitor: inactive; AmpC no deterg: inactive; Cycloheximide cs: inactive

What do the screens show for `O=C(Nc1nccs1)c1sc2ccccc2c1Cl`?
NS1 function inh: inactive; AmpC detergent: inactive; Shiga inhibitor: 78.0; AmpC no deterg: inactive; Cycloheximide cs: 30.1

Results for O=C(CC1CCCCC1)NCc1ccccn1 ?
NS1 function inh: inactive; AmpC detergent: inactive; Shiga inhibitor: inactive; AmpC no deterg: inactive; Cycloheximide cs: inactive

Results for Cc1cccc(Nc2ncnc3ccccc23)c1 ?
NS1 function inh: inactive; AmpC detergent: inactive; Shiga inhibitor: inactive; AmpC no deterg: inactive; Cycloheximide cs: 34

What do the screens show for `CC(=O)c1cccc(NC(=O)c2ccc(-c3ccccc3[N+](=O)[O-])o2)c1`?
NS1 function inh: inactive; AmpC detergent: inactive; Shiga inhibitor: 51; AmpC no deterg: inactive; Cycloheximide cs: 70

Results for CCCc1cc(C(=O)Nc2ccc(CC)cc2)no1 ?
NS1 function inh: inactive; AmpC detergent: inactive; Shiga inhibitor: 73; AmpC no deterg: inactive; Cycloheximide cs: 54

How did Cc1ccc(N2CC(C)Cn3c2nc2c3c(=O)n(Cc3cccc(Cl)c3)c(=O)n2C)cc1 (configuration not stated) do in these assays?
AmpC detergent: inactive

What do the screens show for `COc1cc(NC(=O)C2CC(c3cccc(OC)c3OC)=NO2)cc(OC)c1OC` (configuration not stated)?
NS1 function inh: inactive; AmpC detergent: inconclusive; Shiga inhibitor: inactive; AmpC no deterg: inactive; Cycloheximide cs: inactive

Results for CCOC(=O)c1csc(NC(=O)c2ccc(OCC)cc2)n1 ?
NS1 function inh: inactive; AmpC detergent: inactive; Shiga inhibitor: 95; AmpC no deterg: inactive; Cycloheximide cs: 38

How did CCCCC(=O)N1CCCC(c2nc(-c3cccc(OC)c3)no2)C1 (configuration not stated) do in these assays?
NS1 function inh: inactive; AmpC detergent: inactive; Shiga inhibitor: 83; AmpC no deterg: inactive; Cycloheximide cs: 41
